Assay outcomes: PubChem, National Center for Advancing Translational Sciences (NCATS)
uPA surface inh = cell surface uPA generation inhibition; 330,000 tested, 0.31% active; Potency, µM (titrated, usually from 38.3 µM), without a hit: top-dose activity change, negative = inhibition, actives largely listed as inhibitors; cell surface uPA generation assay, qHTS; active = well fitted inhibition curve with a large enough effect; inconclusive = small, poorly fitted or top-dose-only effect; inactive = no such curve, though single readings can be large or run the other way; tested in mouse RAW 264.7 cells; also: potency is read from the fitted curve at half-maximal effect; nearly all actives have a fitted effect of over 55% in size
HT1080-NT tox = kills 2HG-producing HT-1080-NT fibrosarcoma cells. 360,000 tested, 1.6% active. Potency, µM (highest dose often 46.1 µM), inactives show at the highest dose activity, negative = less viability, hits mostly cytotoxic. HT-1080-NT fibrosarcoma viability, CellTiter-Glo ATP luminescence, 48 h;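 also: NT is the 2HG producing partner of a matched IDH1 knockdown line; potency is read from the fitted curve at half-maximal effect; 0% = DMSO-treated cells and -100% = media-only wells without cells; nearly all actives have a fitted effect of over 55% in size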
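A 48-hour cytotoxicity screen used HT-1080-NT cells plated 2 hours before compound delivery. ATP-based CellTiter-Glo luminescence measured viability, normalized to DMSO and no-cell controls.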
TDP1 cell noCPT = qHTS for Inhibitors of human tyrosyl-DNA phosphodiesterase 1 (TDP1): qHTS in cells in absence of CPT; DT40 Tdp1-/- hTDP1 cells, no CPT, ATP luminescence, 48 h; Potency, µM (series often up to 46.2 µM), without a hit: at the top dose activity change, negative = growth inhibition, usual class: inhibitors; 420,000 tested, 15% active; AID 686978, 2013; also: potency is read from the fitted curve at half-maximal effect; nearly all actives have a fitted effect of over 55% in size
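Luminescent ATP content (CellTiter-Glo) served as the growth readout. Knockout chicken DT40 cells expressing human TDP1 were exposed to compounds without camptothecin for a minimum 48 hr at 37 °C.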
IL-1B inflam inh = inhibitors of inflammasome signaling (IL-1 beta secretion); THP-1 LPS/ATP IL-1B secretion, AlphaLISA, 16 h; active compounds read low; activity change, % at 57.5 µM; 360,000 tested, 4.7% active; in the data active = activity change below about -50%; inconclusive = mostly about -30% to -49%
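THP-1 cells pretreated 1 hr with compounds (up to 57.5 uM final), then stimulated with LPS (250 ng/mL final) plus ATP (1.25 mM final); secreted IL-1B measured by AlphaLISA after 16 hr, decreased signal indicating inhibition.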
HT1080 IDH1KD tx = HT-1080 IDH1 knockdown cell toxicity (counter line). 360,000 tested, 2% active. Potency, µM (doses to about 46.1 µM), for the others: top-dose activity, negative = toxicity, hits mostly cytotoxic. HT-1080 IDH1 knockdown viability, ATP luminescence, 48 h;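 also: potency is read from the fitted curve at half-maximal effect; 0% = DMSO wells and -100% = cell-free medium wells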
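Luminescent ATP read-out (CellTiter-Glo, 10 min at room temperature) after 48 h compound exposure at 37 °C gave viability of IDH1-knockdown HT-1080 cells. Activity was normalised to DMSO and cell-free wells, then fitted as concentration-response curves.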
DT40 TDP1 CPT = growth inhibition of DT40 Tdp1-/-;hTDP1 cells with camptothecin (screen for TDP1 inhibitors). Potency, µM (series often up to 46.2 µM), for inactives: at the top dose activity change, negative = growth inhibition, actives largely listed as inhibitors. 420,000 tested, 12% active. chicken DT40 Tdp1-/-;hTDP1 cells + 20 nM CPT, ATP luminescence, 48 h; also: potency is read from the fitted curve at half-maximal effect; nearly all actives have a fitted effect of over 55% in size
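Chicken DT40 Tdp1-/- cells stably complemented with human TDP1 were seeded at 400 cells/well in medium containing 20 nM camptothecin, exposed to pin-transferred compounds, and grown at 37 °C for at least 48 hr. Viability was read as ATP luminescence.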
The depositor's hits bear a star; i = inactive; ? = inconclusive; . = no result shown; [ ] = remark or other dose. Most compounds without a hit are left out; they make up all but 19% or so of the library. Unless noted, calls follow the shape of the dose curve; as a rule, active = well fitted curve in the direction sought with a large enough effect; inconclusive = small, poorly fitted or top-dose-only effect, or another doubt; inactive = no such curve, though single readings can be large; an effect the other way counts as inactive or inconclusive. Unless noted, % is scaled to controls: 0 for no effect and ±100 for the full control effect.

SMILES	uPA surface inh	HT1080-NT tox	TDP1 cell noCPT	IL-1B inflam inh	HT1080 IDH1KD tx	DT40 TDP1 CPT
COc1cc(OC)cc(-c2noc([C@H]3C[C@H](O)[C@@H](CO)O3)n2)c1	.	11%	1%	-18	15%	11%
COc1cc(C(=O)OCC(=O)NC(=O)NC2CCCCC2)cc(Cl)c1OC	18%	-2%	-26%	-5	-9%	-9%
COc1ccc(NC(=O)c2cc(C)nc3c2c(C)nn3-c2ccc(C)cc2)cc1OC	.	.	15µM*	.	.	?
CCOc1ccc(NC(=O)c2oc3ccccc3c2NC(=O)c2ccc(OC)cc2OC)cc1	.	.	18µM*	.	.	23µM*
OCCN1CCN(Cc2cc(Cl)c3cccnc3c2O)CC1	.	5µM*	?	72	3.2µM*	?
CCOc1ccccc1N1CC(C(=O)NNC(=O)c2cc(OC)c(OC)c(OC)c2)CC1=O (stereo not given)	6%	11%	3.7µM*	16	14%	7%
Cc1ccc2oc(-c3ccc(Cl)c(NC(=O)c4ccc(-c5ccccc5[N+](=O)[O-])o4)c3)nc2c1	.	.	-19%	.	.	-13%
CCC12CN3CC(C)(CN(C1)C3c1ccccc1C)C2=O (stereo not given)	.	.	-1%	.	.	-2%
O=C1c2ccccc2C(=O)c2c1cccc2N1CCOCC1	-8%	2%	?	-81*	4%	?
CNC(=O)c1nc(C)n(-c2ccc(Cl)cc2Cl)n1	2%	1%	?	7	-15%	12µM*
COc1cccc(CNC(=O)Cn2c(=O)cc(C(F)(F)F)c3c(C)nn(C)c32)c1OC	.	.	-19%	.	.	?
C/C(=N\NC(=O)C1CCCN(S(=O)(=O)c2ccccc2)C1)c1ccncc1 (stereo not given)	0%	-2%	-16%	-7	-6%	-9%
CN(C)CCCSc1nc(-c2ccccc2)nc2c1CCC2	-11%	-22%	?	-53*	-10%	?
COC(=O)c1cc(C(=O)N2CCN(c3cccc(Cl)c3)CC2)cc([N+](=O)[O-])c1	-14%	0.52µM*	0.92µM*	61	0.46µM*	0.65µM*
COc1ccc(-c2csc(C(C)(O)c3cccc(F)c3)n2)cc1 (stereo not given)	.	-30%	13µM*	-5	?	18µM*
CC1(Oc2ccc(-n3ccnc3)cc2)CCN(Cc2cccn2-c2nccs2)C1 (stereo not given)	.	9%	18µM*	0	8%	29µM*
Cn1nnnc1SCCCNCc1cc(Br)ccc1OCc1ccccc1	.	.	10µM*	.	.	23µM*
CC[C@]12c3[nH]c4ccc(Cl)cc4c3CCN1C(=O)[C@@H](CC(=O)NC/C=C(\C)CCC=C(C)C)C[C@@H]2C(=O)N1CCN(C(=O)C2CC2)CC1	?	?	21µM*	?	21µM*	?
Cc1ccc(NC(=O)c2cc(S(=O)(=O)N3CCCCC3)cs2)cc1	4%	?	-20%	-73*	-4%[9.24 µM]	-9%
OC(c1ccc(F)cc1)c1nc(-c2cccc(F)c2)cs1 (stereo not given)	.	-16%	?	-18	-13%	?
Cc1ccc(N2CC(C(=O)Nc3c(C)n(C)n(-c4ccccc4)c3=O)CC2=O)cc1 (stereo not given)	8%	4%	2%	1	2%	-9%
COc1cc(/C=N/NC(=S)NC2CC3CC2C2C=CCC32)ccc1O (stereo not given)	2%	18µM*	15µM*	-14	?	?
CC1C/C(=N/NC(=O)c2ccc(CSc3nc4ccccc4[nH]3)cc2)CC(C)(C)C1 (stereo not given)	0%	-5%	-27%	-4	-10%	-26%
O=C(/C=C/c1cccc([N+](=O)[O-])c1)OCC(=O)N1CCCCC1	.	-1%	5%	11	-16%	12%
CC(C)(CNC(=O)c1cccc(S(=O)(=O)Nc2ccc(SC(F)F)cc2)c1)N1CCOCC1	2%	-7%	0%	36	-4%	?
COc1cccc(C(c2c(NC(=O)c3ccco3)sc(C)c2C)N2CCOCC2)c1 (stereo not given)	-14%	-14%	?	3	-14%	?
